# Screens as filed in PubChem BioAssay.
# D1 PAM: human D1 dopamine receptor positive modulation; HEK293 TREx D1 cells, calcium flux, dopamine EC20 potentiation; P21728; potentiation, % at 10 µM; AID 504651; hit rate 0.036% among 360,000; in the data active = potentiation above about 30%; note: 0% is about no effect
# Target sequence (P21728 whole entry, looked up): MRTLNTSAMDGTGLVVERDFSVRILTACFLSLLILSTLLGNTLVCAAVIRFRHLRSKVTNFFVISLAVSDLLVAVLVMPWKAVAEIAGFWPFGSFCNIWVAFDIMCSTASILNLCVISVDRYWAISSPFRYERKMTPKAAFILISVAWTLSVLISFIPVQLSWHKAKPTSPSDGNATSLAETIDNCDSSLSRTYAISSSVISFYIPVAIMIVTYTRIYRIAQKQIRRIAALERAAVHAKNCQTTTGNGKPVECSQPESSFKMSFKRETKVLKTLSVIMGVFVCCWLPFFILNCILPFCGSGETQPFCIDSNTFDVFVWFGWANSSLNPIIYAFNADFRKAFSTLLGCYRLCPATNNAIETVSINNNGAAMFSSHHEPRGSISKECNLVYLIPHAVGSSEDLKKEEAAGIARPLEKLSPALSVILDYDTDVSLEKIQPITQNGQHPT
# DRD3 agonist: activates the human D3 dopamine receptor; hit rate 0.58% among 410,000; max activation, %; D3R DiscoveRx beta-arrestin cells, luminescence, 90 min; P35462; in the data active = max activation above about 30%; note: 0% is about no effect
#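 Agonist mode: compounds and dopamine controls were applied to plated cells for 90 min at 37 degrees C after an overnight attachment at 1500 cells/well. Luminescent read-out followed 30 - 60 minutes at room temperature with DiscoveRx detection reagent.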
# D3 antag: antagonists of human D3 dopamine receptor. AID 652054. D3R cells, DiscoveRx beta-arrestin luminescence, antagonist mode; hits give low values. P35462. max response, negative = inhibition, %. hit rate 2.5% among 360,000; in the data active = max response below about -50%; note: % is set by controls: 0 for no effect and ±100 for the full control effect
#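 Cells expressing the human receptor were seeded at 1500 cells/well, incubated overnight at 37 degrees C in 5% CO2, then exposed to library compounds with dopamine controls for 90 minutes at 37 degrees C before luminescent detection.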
# D1 antagonist: blocks dopamine activation of the human D1 receptor | P21728 | HEK293 TREx D1 cells, calcium flux, dopamine EC80; hits give low values | hit rate 3.2% among 360,000 | activity change, negative = inhibition, % at 10 µM | AID 504652; in the data active = activity change below about -30%; note: % is set by controls: 0 for no effect and ±100 for the full control effect
#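 Calcium flux readout: force-coupled, inducible Hek293 Trex D1 line, cells induced overnight at 30 C with tetracycline, dye-loaded 30–90 min at RT. Antagonism scored against EC80 dopamine challenge given 180 s after compound.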
# D1 agonist: agonists of human D1 dopamine receptor; hit rate 1% among 360,000; AID 504660; activation, % at 2 µM; HEK293 T-REx D1 cells, calcium flux, agonist mode; in the data active = activation above about 30%; note: 0% is about no effect
#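 Agonism was scored from calcium flux recorded over 180 s (1 read/s) after pintool compound addition, following a 10-cycle baseline. Cells were inducible force-coupled HEK293 TREx D1, plated overnight at 30 C and loaded with no-wash calcium dye.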
# An asterisk follows results filed as active; ? = inconclusive; nt = no result shown. Compounds with a hit are over-represented: about 6% of the library has one in this group of screens.
SMILES,D1 PAM,DRD3 agonist,D3 antag,D1 antagonist,D1 agonist
N#Cc1ccc(C(=O)NCC(=O)OC(C(=O)Nc2cc(C(F)(F)F)ccc2Cl)c2ccccc2)cc1 (centres undefined),-2,nt,nt,14,8
CN(C)CCOC(=O)Cc1ccc(Cl)cc1,-3,-2,1,-9,4
CC(C)(C)C(=O)Nc1sc2c(c1C#N)CCN(Cc1ccccc1)C2,6,3,6,3,33*
COc1ccc(NC(=O)Nc2ccc3c(c2)CCC3)c(OC)c1,-4,-17,-9,nt,-2
CC(=O)c1ccc(OC2(C)CCN(Cc3csc4ccccc34)C2)cc1 (centres undefined),nt,-10,-53*,nt,nt
COc1cccc(-c2csc(N3CCN(C(=O)Nc4ccc(Cl)cc4)CC3)n2)c1,-3,1,35,-27,7
CCOC(=O)c1c(C)oc2nc(C)nc(NCC3CCN(Cc4ccc(Cl)cc4)CC3)c12,1,-18,nt,-15,0
CCN(CC)C(=O)c1sc2c(c1C)c(=O)n(-c1ccccc1)c(=O)n2CC(=O)N(CC)c1cccc(C)c1,1,-1,nt,5,1
COc1ccc(Cl)cc1-c1cc(C(=O)Nc2ccc(Br)cc2)[nH]n1,nt,-22,-76*,nt,nt
COc1ccccc1N1CCN(CC(=O)Nc2cc(F)ccc2C)CC1,-2,-1,-83*,-8,1
O=C1C2C3C=CC(C3)C2C(=O)N1/N=C/c1ccc(-c2ccccc2[N+](=O)[O-])o1 (centres undefined),-6,-19,-12,8,1
COc1ccc(OC)c(/C=C(/C#N)c2nc(-c3ccc(-c4ccccc4)cc3)cs2)c1,1,0,nt,-9,5
OCCOCCNc1ncnc2c1cnn2-c1ccccc1,-9,-5,32,-45*,0
COc1ccc(OC)c(S(=O)(=O)N2CCN(S(=O)(=O)c3ccc4c(c3)OCCO4)CC2)c1,-6,nt,nt,12,0
Cc1ccc(NC(=O)C[n+]2cc(-c3ccccc3)n3c2CCC3)cc1,6,-17,-111*,0,2
CC(CN1CCOCC1)OC(=O)c1ccccc1Cl (centres undefined),-8,2,7,8,0
Nc1ccccc1C(=O)/C=C/c1ccc2c(c1)OCO2,-4,0,0,-35*,0
O=[N+]([O-])c1ccc(/C=N/NC(=S)Nc2ccc(Cl)cc2Cl)s1,-3,-19,-56*,-21,5
O=C(CN1CCN(S(=O)(=O)c2ccccc2)CC1)Nc1ccc2c(c1)CCC2,-4,-25,-53*,-13,16
COc1cccc(NC(=O)C(OC(=O)/C=C/c2ccc3c(c2)OCO3)c2ccccc2)c1 (centres undefined),8,-4,-55*,9,6
CCC(CC)=NNc1cccc([N+](=O)[O-])c1,-1,3,19,4,4
Clc1ccc(CNc2ccc(CNc3ncn[nH]3)cc2)c(Cl)c1,-12,-11,-10,-46*,7
O=C(CN1CCCC1)NC(c1ccccc1)c1ccccc1,0,-5,-8,-3,7
CC(=O)c1cccc(NS(=O)(=O)c2cc(-c3onc(C)c3C)ccc2C)c1,-3,5,nt,-6,2
COc1cccc(C(=O)Nc2nc(-c3nnn(-c4cccc(Cl)c4C)c3C)ns2)c1,12,6,nt,21,3
SMILES,D1 PAM,DRD3 agonist,D3 antag,D1 antagonist,D1 agonist
COc1ccc(Nc2ncnc3onc(C)c23)cc1Cl,4,-4,nt,-25,0
O=C(CCc1nnc2n(Cc3ccccc3Cl)c(=O)c3ccccc3n12)Nc1ccc(F)cc1,-4,0,nt,-12,0
Cc1ccccc1OCC(=O)N1N=C(C(F)(F)F)CC1(O)C(C)(C)C (centres undefined),5,-5,-18,15,59*
Cc1[nH]n(-c2ccc([N+](=O)[O-])cc2)c(=O)c1C=NCCc1c[nH]c2ccccc12,-7,37*,1,-36*,-1
Nc1nonc1C(=O)N/N=C/c1cc(Br)ccc1O,-4,14,15,-3,63*
COc1ccccc1CNC(=O)C1CCN(Cc2nc(-c3cccc(Cl)c3)oc2C)CC1,-6,-6,?,-1,34*
COc1ccc(NS(=O)(=O)c2cc(C)ccc2OC)cc1OC,-3,10,-58*,-13,9
